Source: PubChem (National Center for Advancing Translational Sciences (NCATS))
A488 fluor = compound autofluorescence in A488 spectral region | AID 591 | compound autofluorescence, A488 spectral region, dye equivalency; Compound Type: qHTS ECL - MLSMR | 0.1% of 59,000 active | max dye equivalency, M
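Compound autofluorescence was read in 100 mM Tris pH 8.0 after 15 min at room temperature, ex 480 nm/em 540 nm. Intensities were converted to A488 dye-equivalent concentration using an on-plate six-point A488 standard curve.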
Rhodamine autofl = rhodamine region autofluorescence; Rhodamine-region fluorescence, 547/598 nm, Tris buffer; active compounds read high; max dye-equivalent concentration, M; 0.05% of 59,000 active; in the data active = max dye-equivalent concentration above about 11 nM; inconclusive = between about 1.1 nM and that limit
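Steps: pin-transfer compounds into pH 8.0 Tris (100 mM), hold 15 min at room temperature, image with a 547/598 nm filter pair, and convert intensities to rhodamine-equivalent concentration using a six-point on-plate rhodamine series.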
Resorufin fluor = resorufin region autofluorescence; Compound fluorescence, resorufin region 547/598 nm, buffer; active compounds read high; max dye-equivalent concentration, M; 0.04% of 59,000 active
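Compounds in 100 mM Tris, pH 8.0, incubated 15 min at room temperature, then fluorescence read at 547 nm excitation/598 nm emission. Signal converted to dye-equivalent concentration via an on-plate six-point resorufin standard curve, per compound concentration.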
Fluorescein autfl = fluorescein region autofluorescence | Compound autofluorescence, 480/540 nm, fluorescein-equivalent; active compounds read high | max fluorescein-equivalent concentration, M | 0.91% of 59,000 active; in the data active = max fluorescein-equivalent concentration above about 10 nM; inconclusive = between about 1.1 nM and that limit
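Compounds (23 nL) in 100 mM Tris pH 8.0, 15 min at room temperature, then fluorescence read at 480 nm excitation/540 nm emission. Signal converted to fluorescein-equivalent concentration from an on-plate fluorescein standard curve.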
TexasRed autofl = compound fluoresces in the Texas Red spectral region; AID 587; 0.06% of 59,000 active; Compound fluorescence, Texas Red channel, 547/618 nm; active compounds read high; max dye-equivalent concentration, M; in the data active = max dye-equivalent concentration above about 10 nM; inconclusive = between about 1.1 nM and that limit
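Spectral interference profiling: each compound concentration's relative fluorescence, read with a 547 nm excitation and 618 nm emission filter pair, was normalized to a per-plate Texas Red standard curve.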
A647 fluor = compound fluoresces in the A647 spectral region; Compound fluorescence, A647 channel (570/671 nm), Tris buffer; 59,000 tested, under 10 active; max dye-equivalent concentration, M; AID 592
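Tris 100 mM pH 8.0; cpd + A647 stds pin-transferred; 15 min RT; CCD imager, ex 570/em 671. Output = A647-equivalent conc. per cpd conc.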
Each line names hits and unclear results; the compound was inactive in the other large screens. This is a sample that favours compounds with a hit; in the whole collection about 0.96% have one here. Unless noted, no rule for the calls is given here.

CCOC(=O)c1cnn2c(C(F)(F)F)cc(-c3ccco3)nc12	none
COc1ccc(OC)c(C2C3CN(C(C)C)CC=C3C(C#N)=C(N)C2(C#N)C#N)c1 (configuration not stated)	Fluorescein autfl 3.2e-08M
CS[C@]12C(=O)C[C@]3(C)[C@@H](CC[C@@]3(O)C(=O)CO)[C@@H]1CCC1=CC(=O)CC[C@]12C	TexasRed autofl inconclusive
CCCCNC(=O)C(C#N)c1nc2ccccc2nc1N1CCCC1 (configuration not stated)	A488 fluor 1.2e-08M, Fluorescein autfl 2.3e-07M
COC(=O)c1ccc2c(c1)NC(=O)C(N1CCCC1)S2 (configuration not stated)	Fluorescein autfl inconclusive
CN1CCN(C(=O)CSc2nc(-c3cccs3)cc(-c3cccs3)c2C#N)CC1	Fluorescein autfl 2.04e-08M, TexasRed autofl inconclusive
N#Cc1c(N)sc(=S)c2c1CCCCC2	Fluorescein autfl 3.35e-08M
CC(=O)[C@@H]1[C@@H]2C(=O)N(Cc3ccccc3)C(=O)[C@@H]2C2c3ccccc3C=CN21 (some centres not stated)	Fluorescein autfl 1.5e-08M
CC1=CC(=O)c2ccccc2C1=O	Fluorescein autfl inconclusive
CCOC(=O)N1CCN(C2=Nc3cccc4cccc2c34)CC1	A488 fluor inconclusive, Fluorescein autfl 4.8e-08M
CCC1(C)Cc2c(C#N)c(N)sc(=S)c2CO1 (configuration not stated)	Fluorescein autfl 1e-08M
Cc1ccc(-c2c3c(=O)n(C)c(=O)n(C)c3cn2N2CCOCC2)cc1	Fluorescein autfl inconclusive
COc1ccc(CNC(=O)C(C#N)c2nc3ccccc3nc2N2CCCC2)cc1 (configuration not stated)	A488 fluor 2.1e-08M, Fluorescein autfl 3.5e-07M
Cc1nnc2sc(-c3ccc(NC(=O)c4ccc(-c5ccc(Cl)cc5Cl)o4)cc3)nn12	Rhodamine autofl inconclusive, Resorufin fluor inconclusive, Fluorescein autfl 1.22e-08M, TexasRed autofl inconclusive
CCCCCCNC(=O)C(C#N)c1nc2ccccc2nc1N1CCCC1 (configuration not stated)	A488 fluor 4.1e-08M, Fluorescein autfl 8e-07M
O=C(Nc1ccccc1)N1CC[C@@]2(CCCN(C(=O)c3cccc(F)c3)C2)C1	none
O=C(Nc1ccccc1)N1CC[C@@]2(CCCN(C(=O)c3ccncc3)C2)C1	TexasRed autofl inconclusive
NC(N)=N[C@@H]1C(O)[C@H](N=C(N)N)[C@@H](O)C(O)[C@H]1O (some centres not stated)	TexasRed autofl inconclusive
Oc1cc(CN2COc3ccccc32)c(O)cc1CNC1CCCCC1	none
Cc1c(CCC#N)c(N2CCN(C3CCCCC3)CC2)n2c(nc3ccccc32)c1C#N	Fluorescein autfl 1.07e-08M
COc1ccc(CNC(=O)C(C#N)c2nc3ccccc3nc2N2CCN(C)CC2)cc1 (configuration not stated)	none
N#CC1=C(N)N(c2ccccc2)C2=C(C(=O)CCC2)C1c1ccsc1 (configuration not stated)	none
Cc1c(-n2cc(C(=O)c3ccccc3O)cc(C#N)c2=O)c(=O)n(-c2ccccc2)n1C	A488 fluor inconclusive, Fluorescein autfl 3.7e-08M
OC[C@@H]1NC[C@@H](O)[C@H]1O	none
O=C(O)CCCC[C@@H]1SC[C@H]2NC(=O)N[C@H]12	none
Cc1cc(OCC(=O)NCCN2CCOCC2)ccc1Br	Fluorescein autfl 2.3e-08M
CC1CN(c2nc3ccccc3nc2C(C#N)C(=O)NCc2ccc3c(c2)OCO3)CC(C)O1 (configuration not stated)	A488 fluor inconclusive, Fluorescein autfl 1.1e-07M
O=C1C=CC2=C3c4cc(O)c(O)cc4C[C@@]3(O)COC2=C1O	Fluorescein autfl inconclusive, TexasRed autofl inconclusive
CCN1C(=O)c2cccc3c(S(=O)(=O)Nc4ncccc4C)ccc1c23	Fluorescein autfl inconclusive
CCN1CCc2c(sc3c2c(NCc2ccco2)nc2nnnn23)C1	Fluorescein autfl 1.3e-08M
COc1cccc(C2=CC(c3ccccc3)n3ncnc3N2)c1 (configuration not stated)	Fluorescein autfl inconclusive
CCCn1c(=C(C#N)C#N)s/c(=C2\C=Cc3ccccc3N2CC)c1=O	Rhodamine autofl inconclusive, Resorufin fluor inconclusive, Fluorescein autfl 2.1e-08M, TexasRed autofl inconclusive
O=C(O)CC[C@@H](C(=O)O)N1C(=O)[C@@H]2[C@@H]3CC[C@H](C3)[C@@H]2C1=O	Fluorescein autfl inconclusive
CN1/C(=C\C(=O)COC(=O)Cn2nnc(-c3ccccc3)n2)C(C)(C)c2ccccc21	Rhodamine autofl inconclusive, Resorufin fluor inconclusive, Fluorescein autfl inconclusive, TexasRed autofl 2.2e-08M
C[N@@+]1(CC[N@@+]2(C)CCC[C@H]2c2cccnc2)CCC[C@@H]1c1cccnc1	none
O=C1c2ccccc2C(=O)N1CCC(=O)N1CCCc2ccccc21	none
CN1CCC(OC(=O)COc2ccc(C(C)(C)C)cc2)CC1	A488 fluor inconclusive, Fluorescein autfl 2.99e-08M
CCOC(=O)c1c(C)[nH]c(C=Nc2ccccc2)c1O	Fluorescein autfl 1.7e-08M, TexasRed autofl inconclusive
Cc1cc2c(c(=O)o1)C1(C(=O)N(CC(=O)O)c3ccccc31)C(C#N)=C(N)O2 (configuration not stated)	Fluorescein autfl 1.28e-08M
NCCc1nc(-c2nc(C(=O)O)cs2)cs1	none
O=C(O)c1ccc2c3c(ncnc13)-c1ccccc1C2=O	Fluorescein autfl 1.35e-08M, TexasRed autofl inconclusive
CCN(CC)c1ccc2cc(C(=O)Nc3cccnc3N3CCOCC3)c(=O)oc2c1	A488 fluor inconclusive, Fluorescein autfl 4e-08M
CCSC1=NC(=O)/C(=C2/C=Cc3ccccc3N2CC)S1	Fluorescein autfl inconclusive
Cc1cc(C)c(S(=O)(=O)N(CC(=O)N2CCOCC2)C2CCCCC2)c(C)c1	none
COc1cccc(Cn2c(N)c(C#N)c3nc4ccccc4nc32)c1OC	Fluorescein autfl 1.3e-08M
CCN(CC)c1nc2ccccc2nc1C(C#N)C(=O)NCCc1ccccc1 (configuration not stated)	A488 fluor inconclusive, Fluorescein autfl 1.1e-07M, TexasRed autofl inconclusive
CC[C@]1(O)C[C@H]2CN(CCc3c([nH]c4ccccc34)[C@](C(=O)OC)(c3cc4c(cc3OC)N(C=O)[C@H]3[C@@](O)(C(=O)OC)[C@H](OC(C)=O)[C@@]5(CC)C=CCN6CC[C@]43[C@H]65)C2)C1	Fluorescein autfl inconclusive
Cn1c(=O)c2[nH]c(CS(=O)(=O)Cc3nc4c([nH]3)c(=O)n(C)c(=O)n4C)nc2n(C)c1=O	A488 fluor inconclusive, Fluorescein autfl 1.2e-07M, TexasRed autofl inconclusive
Cc1cc(-c2ccco2)n2c(nc3ccccc32)c1C#N	A488 fluor inconclusive, Fluorescein autfl 6e-08M
CC1(C)Cc2c(c(-c3ccco3)[nH]c(=O)c2C#N)CS1	A488 fluor inconclusive, Fluorescein autfl 8.7e-08M, TexasRed autofl inconclusive
